Assays:
Details in all cases: concentration: 1 μM, replicates: in singlicate; n = 1
GRK7 = tested on: GRK7
GSK3A = tested on: GSK3A
GSK3B = tested on: GSK3B
HASPIN = tested on: T1, HASPIN
T1 construct: gene GSG2

HCK = tested on: HCK
HIPK1 = tested on: HIPK1
HIPK2 = tested on: HIPK2
HIPK3 = tested on: HIPK3
HIPK4 = tested on: HIPK4
HPK1 = tested on: HPK1
HUNK = tested on: HUNK
ICK = tested on: ICK
IGF1R = tested on: IGF1R
IKK-alpha = tested on: T2, IKK-alpha
T2 construct: gene CHUK

IKK-beta = tested on: T3, IKK-beta
T3 construct: gene IKBKB

IKK-epsilon = tested on: T4, IKK-epsilon
T4 construct: gene IKBKE

INSRR = tested on: INSRR
INSR = tested on: INSR
IRAK1 = tested on: IRAK1
IRAK3 = tested on: IRAK3
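Note: KINOMEscan kinase panel screen.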

Compound	%Inh (GRK7) [%]	%Inh (GSK3A) [%]	%Inh (GSK3B) [%]	%Inh (HASPIN) [%]	%Inh (HCK) [%]	%Inh (HIPK1) [%]	%Inh (HIPK2) [%]	%Inh (HIPK3) [%]	%Inh (HIPK4) [%]	%Inh (HPK1) [%]	%Inh (HUNK) [%]	%Inh (ICK) [%]	%Inh (IGF1R) [%]	%Inh (IKK-alpha) [%]	%Inh (IKK-beta) [%]	%Inh (IKK-epsilon) [%]	%Inh (INSRR) [%]	%Inh (INSR) [%]	%Inh (IRAK1) [%]	%Inh (IRAK3) [%]
Clc1cc(Cl)cc(Nc2ccnc(Nc3cc(Cl)cc(Cl)c3)n2)c1 [GSK175726]	0	30	0	0	10	32	1	7	0	38	0	7	16	0	10	39	0	13	15	2
Cc1cccc(-c2nc(Nc3ccncc3)c3ccccc3n2)n1 [GW855857]	0	4	0	26	11	41	0	0	19	9	0	0	0	0	0	0	0	7	0	21
O=C(Nc1ccccc1)Nc1cccc(Oc2ccc3nccn3n2)c1	0	50	0	4	24	0	27	0	9	33	18	0	0	7	0	0	0	0	9	1
CS(=O)(=O)c1ccc(-c2nc3n(c2-c2ccncc2)CCC3)cc1 [SKF-105942]	0	0	10	0	0	0	0	8	0	37	27	100	0	0	0	0	0	16	1	0
Cn1cncc1-c1ccc2ncnc(Nc3ccc(OCc4ccccc4)cc3)c2c1 [GW320571]	0	0	4	10	0	41	49	51	13	32	0	0	24	0	0	0	22	3	11	3
O=C(O)COc1ncnc2cc(-c3ccc4[nH]ncc4c3)sc12	0	25	27	41	14	45	47	47	38	7	18	31	0	28	19	4	19	0	29	38
COc1cc(Nc2nccc(N3CCC(NC(=O)Nc4cc(C)ccc4C)C3)n2)cc(OC)c1OC (stereo not shown) [GSK1379762]	0	0	11	0	0	0	0	13	0	66	0	22	15	21	17	23	9	0	58	73
COc1ccc(Nc2nccc(-c3cccc(NC(=O)c4cc5cc(F)ccc5[nH]4)c3)n2)cc1 [GSK1229782]	0	31	0	39	0	0	46	0	36	65	8	0	17	21	13	0	0	0	25	42
Cc1cccc(-c2cc(Nc3ccncc3)c3ccccc3n2)n1 [GSK223675]	0	17	12	0	0	0	0	5	0	12	0	11	0	0	0	36	0	14	15	0
CS(=O)(=O)c1ccc(-c2c(-c3ncn[nH]3)sc(N3CCOCC3)c2C#N)cc1	43	0	24	0	43	38	24	28	8	0	0	0	7	36	29	24	15	0	0	100
Cc1ccc(NC(=O)Nc2cc(C(C)(C)C)nn2-c2ccccc2)cc1 [GSK1014915]	0	0	13	0	0	0	0	13	0	25	0	23	8	22	20	1	0	13	23	100

Reference: PMC5540273 (PLoS ONE, 2017)
